The supplement of paper PMC9694430

Key:
Experiment in all cases: thermal shift delta Tm vs DMSO control; higher = stronger stabilization (binding)
Conditions in all cases: 12.5 µM; protein concentration 2 µM
LOC_OS01G57100-cb003 = tested on: LOC_OS01G57100-cb003
Outline: (§1)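 Rice kinase domain constructs, made in E. coli and purified, were placed in 96-well plates at 2 μM in 19.5 μl of 100 mM potassium phosphate pH 7.5, 150 mM NaCl, 10% glycerol and 5 × SYPRO Orange, with compound in DMSO. A temperature ramp from 25°C to 95°C at 0.05°C/s was used for differential scanning fluorimetry. The melting temperature shift is a triplicate mean compared with DMSO-only protein, derived from Boltzmann fits.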

LOC_OS01G60330-cb001 = tested on: LOC_OS01G60330-cb001
Outline: as §1

LOC_OS01G60700-cb002 = tested on: LOC_OS01G60700-cb002
Outline: as §1

LOC_OS01G63280-cb003 = tested on: LOC_OS01G63280-cb003
Outline: as §1

LOC_OS01G67340-cb003 = tested on: LOC_OS01G67340-cb003
Outline: as §1

LOC_OS01G70970-cb002 = tested on: LOC_OS01G70970-cb002
Outline: as §1

LOC_OS02G07810-cb001 = tested on: LOC_OS02G07810-cb001
Outline: as §1

LOC_OS02G08530-cb003 = tested on: LOC_OS02G08530-cb003
Outline: as §1

LOC_OS02G14120-cb001 = tested on: LOC_OS02G14120-cb001
Outline: as §1

LOC_OS02G17970-cb001 = tested on: LOC_OS02G17970-cb001
Outline: as §1

LOC_OS02G45750-cb003 = tested on: LOC_OS02G45750-cb003
Outline: as §1

LOC_OS02G54510-cb004 = tested on: LOC_OS02G54510-cb004
Outline: as §1

LOC_OS03G04050-cb001 = tested on: LOC_OS03G04050-cb001
Outline: as §1

LOC_OS03G12390-cb001 = tested on: LOC_OS03G12390-cb001
Outline: as §1

LOC_OS03G27990-cb004 = tested on: LOC_OS03G27990-cb004
Outline: as §1

LOC_OS03G50450-cb001 = tested on: LOC_OS03G50450-cb001
Outline: as §1

LOC_OS03G50810-cb003 = tested on: LOC_OS03G50810-cb003
Outline: as §1

LOC_OS04G35114-cb001 = tested on: LOC_OS04G35114-cb001
Outline: as §1

LOC_OS04G38480-cb003 = tested on: T1, LOC_OS04G38480-cb003
T1 sequence (whole entry): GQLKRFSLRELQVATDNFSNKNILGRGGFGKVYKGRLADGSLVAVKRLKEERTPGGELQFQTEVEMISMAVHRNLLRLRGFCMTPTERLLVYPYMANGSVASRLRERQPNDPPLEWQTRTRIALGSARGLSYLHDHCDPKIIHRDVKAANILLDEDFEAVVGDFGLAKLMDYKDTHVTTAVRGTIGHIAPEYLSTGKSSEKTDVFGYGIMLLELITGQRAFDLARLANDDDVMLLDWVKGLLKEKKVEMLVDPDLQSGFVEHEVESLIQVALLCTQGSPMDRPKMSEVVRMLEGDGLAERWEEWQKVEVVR
Outline: as §1

LOC_OS04G41100-cb001 = tested on: T2, LOC_OS04G41100-cb001
T2 sequence (whole entry): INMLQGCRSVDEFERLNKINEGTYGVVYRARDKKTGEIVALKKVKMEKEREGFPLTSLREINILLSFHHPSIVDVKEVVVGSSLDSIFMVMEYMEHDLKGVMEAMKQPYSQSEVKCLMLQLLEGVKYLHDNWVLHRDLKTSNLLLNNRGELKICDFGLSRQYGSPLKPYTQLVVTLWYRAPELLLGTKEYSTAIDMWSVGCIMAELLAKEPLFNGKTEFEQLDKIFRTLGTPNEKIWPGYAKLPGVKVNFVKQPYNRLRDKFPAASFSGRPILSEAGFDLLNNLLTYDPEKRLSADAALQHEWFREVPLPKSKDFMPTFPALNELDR
Outline: as §1
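Note: purified Escherichia coli-expressed rice kinase domain construct.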

SMILES	thermal shift delta Tm (LOC_OS01G57100-cb003) [°C]	thermal shift delta Tm (LOC_OS01G60330-cb001) [°C]	thermal shift delta Tm (LOC_OS01G60700-cb002) [°C]	thermal shift delta Tm (LOC_OS01G63280-cb003) [°C]	thermal shift delta Tm (LOC_OS01G67340-cb003) [°C]	thermal shift delta Tm (LOC_OS01G70970-cb002) [°C]	thermal shift delta Tm (LOC_OS02G07810-cb001) [°C]	thermal shift delta Tm (LOC_OS02G08530-cb003) [°C]	thermal shift delta Tm (LOC_OS02G14120-cb001) [°C]	thermal shift delta Tm (LOC_OS02G17970-cb001) [°C]	thermal shift delta Tm (LOC_OS02G45750-cb003) [°C]	thermal shift delta Tm (LOC_OS02G54510-cb004) [°C]	thermal shift delta Tm (LOC_OS03G04050-cb001) [°C]	thermal shift delta Tm (LOC_OS03G12390-cb001) [°C]	thermal shift delta Tm (LOC_OS03G27990-cb004) [°C]	thermal shift delta Tm (LOC_OS03G50450-cb001) [°C]	thermal shift delta Tm (LOC_OS03G50810-cb003) [°C]	thermal shift delta Tm (LOC_OS04G35114-cb001) [°C]	thermal shift delta Tm (LOC_OS04G38480-cb003) [°C]	thermal shift delta Tm (LOC_OS04G41100-cb001) [°C]
CCn1c(C(=O)N(C2CC2)C2CC2)cc2c3c(ncn3C)c(Nc3cc(C)n(C)n3)nc21	1.18	1.11	1.61	0.73	0.2	0.33	0.6	1.47	4.36	1.3	1.23	0.33	0.44	1.55	0.13	0.66	1.38	2.5	1.2	0.58
CCOc1cc2ncc(C#N)c(Nc3ccc(F)c(Cl)c3)c2cc1NC(=O)/C=C/CN(C)C [Pelitinib (EKB-569)]	2.45	0.74	0.94	-0.05	0.12	0.22	0.84	0.59	0.98	0.01	4.93	0.37	0.32	0.42	3.2	0.73	1.15	5.5	0.56	0.56
Cc1c[nH]c2nc(Nc3ccc(N4CCN(C)CC4)c(F)c3)nc(-c3cccc(CC#N)c3)c12	5.04	11.8	1.98	3.25	11.9	8.75	1.04	6.49	15.2	1.24	11.6	3.94	0.91	13	8.79	8.2	9.84	12.4	6.06	1.61
Cn1cnc2c(F)c(Nc3ccc(Br)cc3F)c(C(=O)NOCCO)cc21	0.75	0.73	1.26	0.46	0.06	0.46	1.12	0.93	-0.02	1.34	0.6	0.05	0.71	0.19	0.4	0.43	0.44	0	1.48	0.46
CN(C[C@@H]1COCCO1)S(=O)(=O)Nc1ccc2ccc3ncc(-c4cnn(C)c4)cc3c(=O)c2c1	2.19	0.33	1.15	1.83	0.51	9.99	1.23	1.58	8.53	0.59	9.61	0.42	0.37	0.09	1.72	0.44	3.78	7.88	2.89	0.3
CC(C)(C)NC(=O)c1cncn1C1CCN(c2ccc(-c3nnc(C(F)(F)F)o3)cn2)CC1	-0.21	0.32	-0.26	-0.16	0.05	0.37	-1.16	0.52	0.95	-0.2	0.9	0.27	0.48	-0.08	0.32	0.7	0.36	-0.3	1.43	0.3
CC(C)(C)NS(=O)(=O)c1cncc(-c2cc(F)c3nc(N)nn3c2)c1	1.55	0.87	1.82	0.83	0.93	0.9	1.06	0.86	-0.33	2.29	0.74	0.24	0.64	0.19	0.94	0.53	0.4	0.87	0.98	0.29
C=CC(=O)Nc1cccc(C)c1Nc1ncc2cc(-c3c(Cl)c(OC)cc(OC)c3Cl)ccc2n1	1.11	1.2	0.26	-0.06	0.6	0.35	0.78	0.7	1.59	0.63	1.09	0.44	0.49	-0.06	0.28	0.23	0.27	0.49	2.08	0.27
COc1cc2ncnc(Oc3ccc(CC(=O)Nc4cnn(C(C)C)c4)cc3)c2cc1OC	0.71	0.05	1.1	0.13	-0.21	0.47	0.52	0.53	0.06	0.84	0.54	0.74	0.53	0.37	0.19	0.01	0.5	2.1	1.49	0.32
COc1cc(N2CCN(C)CC2)ccc1Nc1nccc(-c2cn(C)c3cnccc23)n1	1.48	2	1.01	0.34	0.37	0.31	0.46	3.48	5.04	0.61	2.73	0.02	0.3	9.57	0.05	-0.05	1.79	4.35	1.32	0.51
Cc1[nH]c(/C=C2\C(=O)Nc3ccccc32)c(C)c1CCC(=O)O [Orantinib (TSU-68, SU6668)]	2.5	12.6	0.82	0.57	1.81	4.33	1.32	4.91	7.18	0.78	0	2.74	0.04	9.53	0.65	5.03	0	8.78	4.57	0.53
O=c1ncn2nc(Sc3ccc(F)cc3F)ccc2c1-c1c(Cl)cccc1Cl	1.7	0.91	0.86	0.47	-0.29	0.12	0.79	0.67	0.31	0.56	0.54	-0.07	0.23	0.07	-0.01	0.15	0.34	0.66	1.17	0.55
